According to PubChem BioAssay (EPA / NIEHS):
Some compounds were tested as several samples or in several runs, with calls that do not always agree. The source made the active and inactive calls. How the source made its calls: active means hit-call score of the fitted dose curve at least 0.9, where 1 is the maximum; inactive means score below 0.9.

Columns and labels:
[1] = read-out: urokinase Plasminogen Activator (uPA), PLAU (gene 5328); test: BSK_BF4T_uPA: BioMAP Diversity Plus: BF4T Assay for urokinase Plasminogen Activator (uPA) Biomarker Activity (AID 2284275); conditions: primary human bronchial epithelial cells with fibroblasts
Method in brief: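 Co-culture of human bronchial epithelial cells and dermal fibroblasts; uPA quantified by ELISA 24 hours after dosing, fitted relative to DMSO. Parallel SRB total-protein staining assessed overt cytotoxicity.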

[2] = read-out: Matrix Metallopeptidase 9 (MMP9), MMP9 (gene 4318); test: BSK_BF4T_MMP9: BioMAP Diversity Plus: BF4T Assay for Matrix Metallopeptidase 9 (MMP9) Biomarker Activity (AID 2284276); conditions: primary human bronchial epithelial cells with fibroblasts
Method in brief: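 Co-culture of human bronchial epithelial cells and dermal fibroblasts dosed for 24 h; MMP-9 quantified by ELISA and fitted upward versus DMSO. Cytotoxicity monitored in parallel cultures by SRB total-protein staining at the biomarker time point.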

[3] = read-out: Interleukin-8 (IL8), CXCL8 (gene 3576); test: BSK_IMphg_IL8: BioMAP Diversity Plus: IMphg Assay for Interleukin-8 (IL8) Biomarker Activity (AID 2284277); conditions: primary human endothelial cells with macrophages
Method in brief: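 Co-culture of human venular endothelial cells and macrophages exposed to chemicals for 24 h; IL-8 quantified by ELISA and compared against the DMSO baseline, with SRB total-protein staining in parallel cultures for cytotoxicity.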

[4] = read-out: Intercellular Adhesion Molecule 1 (ICAM1), ICAM1 (gene 3383); test: BSK_BE3C_ICAM1: BioMAP Diversity Plus: BE3C Assay for Intercellular Adhesion Molecule 1 (ICAM1) Biomarker Activity (AID 2284278); conditions: primary human bronchial epithelial cells;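 further: cell-surface ICAM-1 protein level quantified by ELISA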
Method in brief: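 Primary human bronchial epithelial cells in BE3C system, 24 h after chemical dosing; cell-surface ICAM-1 measured by ELISA relative to DMSO. Parallel SRB staining (0.1% SRB after 10% TCA fixation, read at 560 nm) assessed cytotoxicity.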

[5] = read-out: Interferon-inducible T-cell alpha chemoattractant (ITAC), CXCL11 (gene 6373); test: BSK_BE3C_ITAC: BioMAP Diversity Plus: BE3C Assay for Interferon-inducible T-cell alpha chemoattractant (ITAC) Biomarker Activity (AID 2284279); conditions: primary human bronchial epithelial cells
Method in brief: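 Steps: dose human bronchial epithelial cells with chemical; incubate 24 h; measure I-TAC by ELISA; fit endpoint in positive direction against DMSO control. Cytotoxicity was checked in parallel cultures by SRB staining at harvest.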

[6] = read-out: Interleukin-8 (IL8), CXCL8 (gene 3576); test: BSK_BE3C_IL8: BioMAP Diversity Plus: BE3C Assay for Interleukin-8 (IL8) Biomarker Activity (AID 2284280); conditions: primary human bronchial epithelial cells
Method in brief: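 IL-8 signal gain, normalised to DMSO vehicle, was scored after a 24 h chemical exposure of primary human bronchial epithelial cells, with detection by ELISA.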

[7] = read-out: Epidermal growth factor receptor (EGFR), EGFR (gene 1956); test: BSK_BE3C_EGFR: BioMAP Diversity Plus: BE3C Assay for Epidermal growth factor receptor (EGFR) Biomarker Activity (AID 2284281); conditions: primary human bronchial epithelial cells
Method in brief: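 Compound is added to human bronchial epithelial cells, cells incubate 24 h, then EGFR is detected by ELISA. Values reflect positive-direction fitting relative to DMSO.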

[8] = read-out: KRT18 (gene 3875); test: BSK_BE3C_Keratin818: BioMAP Diversity Plus: BE3C Assay for Keratin 818 Biomarker Activity (AID 2284282); conditions: primary human bronchial epithelial cells
Method in brief: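 Primary human bronchial epithelial cells treated 24 h; Keratin 8/18 quantified by ELISA, fit relative to DMSO. Cytotoxicity tracked in parallel cultures by sulforhodamine B total-protein staining.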

[9] = read-out: Matrix Metallopeptidase 9 (MMP9), MMP9 (gene 4318); test: BSK_BE3C_MMP9: BioMAP Diversity Plus: BE3C Assay for Matrix Metallopeptidase 9 (MMP9) Biomarker Activity (AID 2284283); conditions: primary human bronchial epithelial cells
Method in brief: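 MMP9 is measured by ELISA after a 24 h compound exposure of primary human bronchial epithelial cultures. Parallel SRB staining gives overt cytotoxicity. Values fitted in the positive direction against DMSO.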

[10] = read-out: Plasminogen activator inhibitor-1 (PAI1), SERPINE1 (gene 5054); test: BSK_CASM3C_PAI1: BioMAP Diversity Plus: CASM3C Assay for Plasminogen activator inhibitor-1 (PAI1) Biomarker Activity (AID 2284284); conditions: primary human coronary artery smooth muscle cells;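 further: PAI-1 protein level measured by ELISA 24 h after dosing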
[11] = read-out: Vascular cell adhesion molecule 1 (VCAM1), VCAM1 (gene 7412); test: BSK_IMphg_VCAM1: BioMAP Diversity Plus: IMphg Assay for Vascular cell adhesion molecule 1 (VCAM1) Biomarker Activity (AID 2284286); conditions: primary human endothelial cells with macrophages
Method in brief: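 Human venular endothelial cells co-cultured with macrophages; VCAM-1 quantified by ELISA 24 h after dosing, fitted in the positive direction against DMSO. Cytotoxicity was checked in parallel cultures by SRB total-protein staining (0.1% SRB after 10% TCA fixation, 560 nm).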

[12] = read-out: Intercellular Adhesion Molecule 1 (ICAM1), ICAM1 (gene 3383); test: BSK_hDFCGF_ICAM1: BioMAP Diversity Plus: hDFCGF Assay for Intercellular Adhesion Molecule 1 (ICAM1) Biomarker Activity (AID 2284287); conditions: primary human foreskin fibroblasts
Method in brief: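 Primary human foreskin fibroblasts (hDFCGF system) dosed with chemical; ICAM-1 quantified by ELISA at 24 h relative to DMSO. Parallel SRB total-protein staining to assess overt cytotoxicity.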

[13] = read-out: CD40, CD40 (gene 958); test: BSK_IMphg_CD40: BioMAP Diversity Plus: IMphg Assay for CD40 Biomarker Activity (AID 2284288); conditions: primary human endothelial cells with macrophages
Method in brief: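 Venular endothelial cells co-cultured with macrophages (human primary), CD40 measured by ELISA 24 h after dosing. Positive-direction fit vs DMSO baseline; cytotoxicity tracked by SRB total-protein staining in parallel cultures.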

[14] = read-out: Interleukin-1 alpha (IL1a), IL1A (gene 3552); test: BSK_IMphg_IL1a: BioMAP Diversity Plus: IMphg Assay for Interleukin-1 alpha (IL1a) Biomarker Activity (AID 2284290); conditions: primary human endothelial cells with macrophages
Method in brief: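 Human venular endothelial cells co-cultured with macrophages, IMphg system. IL-1α is measured by ELISA 24 h after dosing and fitted in the positive direction against DMSO. Cytotoxicity is assessed by SRB staining of parallel cultures.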

[15] = read-out: E-selectin (Homo sapiens) (UniProt P16581); test: BSK_IMphg_ESelectin: BioMAP Diversity Plus: IMphg Assay for Eselectin Biomarker Activity (AID 2284291); conditions: primary human endothelial cells with macrophages
Method in brief: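 Human venular endothelial cell–macrophage co-culture, E-selectin measured by ELISA 24 h after chemical dosing. Signal fitted in the positive direction against DMSO as negative control and baseline.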

[16] = BSK_IMphg_SRB: Viability Assessment in the BioMAP Diversity Plus: IMphg Assay (AID 2284292); conditions: primary human endothelial cells with macrophages;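 further: measured one day after compound addition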
Method in brief: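 Human venular endothelial cells with macrophages, 24 h after chemical dosing; total protein by 0.1% SRB staining after 10% TCA fixation, read at 560 nm. Positive-direction fitting versus DMSO baseline.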

[17] = read-out: Macrophage colony-stimulating factor (MCSF), CSF1 (gene 1435); test: BSK_IMphg_MCSF: BioMAP Diversity Plus: IMphg Assay for Macrophage colony-stimulating factor (MCSF) Biomarker Activity (AID 2284293); conditions: primary human endothelial cells with macrophages
Method in brief: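 Co-culture of human venular endothelial cells and macrophages, 24 hours of chemical exposure. M-CSF quantified by ELISA, with parallel SRB total-protein staining for cytotoxicity; activity fitted relative to DMSO.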

[18] = read-out: Interleukin-10 (IL10), IL10 (gene 3586); test: BSK_IMphg_IL10: BioMAP Diversity Plus: IMphg Assay for Interleukin-10 (IL10) Biomarker Activity (AID 2284294); conditions: primary human endothelial cells with macrophages
Method in brief: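 Human venular endothelial cells cocultured with macrophages, dosed 24 h; IL-10 measured by ELISA, activity relative to DMSO. Cytotoxicity assessed in parallel cultures by sulforhodamine B total-protein staining.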

[19] = read-out: TIMP metallopeptidase inhibitor 2 (TIMP2), TIMP2 (gene 7077); test: BSK_hDFCGF_TIMP2: BioMAP Diversity Plus: hDFCGF Assay for TIMP metallopeptidase inhibitor 2 (TIMP2) Biomarker Activity (AID 2284289); conditions: primary human foreskin fibroblasts
Method in brief: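 Primary human foreskin fibroblasts in the hDFCGF system, dosed for 24 h; TIMP-2 level measured by ELISA, fitted in the positive direction against DMSO; cytotoxicity checked in parallel by sulforhodamine B total protein staining.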

E-selectin (Homo sapiens), sequence (P16581 whole entry, looked up): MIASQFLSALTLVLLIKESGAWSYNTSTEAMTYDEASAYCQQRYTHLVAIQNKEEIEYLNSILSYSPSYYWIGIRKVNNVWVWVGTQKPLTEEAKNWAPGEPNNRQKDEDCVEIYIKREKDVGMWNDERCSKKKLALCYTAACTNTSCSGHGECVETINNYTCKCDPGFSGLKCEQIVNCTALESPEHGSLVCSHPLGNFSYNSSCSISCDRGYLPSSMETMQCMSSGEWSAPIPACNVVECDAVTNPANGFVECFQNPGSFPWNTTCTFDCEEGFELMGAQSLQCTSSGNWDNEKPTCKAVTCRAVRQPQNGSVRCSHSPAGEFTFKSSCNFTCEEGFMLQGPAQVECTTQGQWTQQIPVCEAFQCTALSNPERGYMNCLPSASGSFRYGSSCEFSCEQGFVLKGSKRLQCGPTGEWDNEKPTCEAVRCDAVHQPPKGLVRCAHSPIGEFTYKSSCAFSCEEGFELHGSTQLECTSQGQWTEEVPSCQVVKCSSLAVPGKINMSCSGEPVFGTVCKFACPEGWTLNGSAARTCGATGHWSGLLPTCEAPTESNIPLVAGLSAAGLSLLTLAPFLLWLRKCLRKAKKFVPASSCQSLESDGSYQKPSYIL

Row | SMILES | outcome [1] | outcome [2] | outcome [3] | outcome [4] | outcome [5] | outcome [6] | outcome [7] | outcome [8] | outcome [9] | outcome [10] | outcome [11] | outcome [12] | outcome [13] | outcome [14] | outcome [15] | outcome [16] | outcome [17] | outcome [18] | AC50 [13] | outcome [19]
1 | FC(F)(F)C(F)(F)C(F)(F)CI | inactive | inactive | inactive | inactive | inactive | inactive | inactive | inactive | inactive | inactive | inactive | inactive | inactive | inactive | inactive | inactive | inactive |  |  | 
2 | NC(=O)C(F)(F)C(F)(F)C(F)(F)C(F)(F)F | inactive | inactive | inactive | inactive | inactive | inactive | inactive | inactive | inactive | inactive | inactive |  | inactive | inactive | inactive | inactive | inactive | inactive |  | 
3 | FC1CC(F)(F)C(F)(F)C1(F)F (stereo not given) | inactive | inactive | inactive | inactive | inactive | inactive | inactive | inactive | inactive | inactive | inactive | inactive | inactive | inactive | inactive | inactive | inactive | inactive |  | 
4 | FC(F)(F)C(F)(F)C(F)(F)C(F)(F)C(F)(F)C(F)(F)CC1CO1 (stereo not given) | inactive | inactive | inactive | inactive | inactive | inactive | inactive | inactive | inactive | inactive | inactive | inactive | inactive | inactive | inactive | inactive | inactive |  |  | 
5 | C=CC(=O)OCC(F)(F)C(F)(F)C(F)(F)C(F)(F)C(F)(F)C(F)(F)C(F)(F)F | inactive | inactive | inactive | inactive | inactive | inactive | inactive | inactive | inactive | inactive | inactive |  | inactive | inactive | inactive | inactive | inactive | inactive | 6.54 µM (active) | inactive
6 | O=C(O)C(F)(F)C(F)(F)C(F)(F)C(F)(F)F | inactive | inactive | inactive | inactive | inactive | inactive | inactive | inactive | inactive | inactive | inactive |  | inactive | inactive | inactive | inactive | inactive |  |  | inactive
